Laboratory results: PubChem BioAssay (NCI)
Compounds without any hit were thinned out: in the full panel of roughly 83,000, 20% have a hit.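 48-hour exposure, single concentration, 96-well plates; percent growth endpoint where 0 means no net growth. Active: below 10.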 A number with no mark means an inactive call. Calls of active or inactive are those of the source.

Experiments:
Test in all cases: NCI-60 one-dose screen, 48 h (100 = growth as untreated, 0 = no growth, -100 = all killed)
Details in all cases: 10 µM unless noted
[1] = system: BT-549 breast
[2] = system: MDA-MB-435 melanoma
[3] = system: SW-620 colon
[4] = system: MCF7 breast
[5] = system: HCT-116 colon
[6] = system: HCC-2998 colon
[7] = system: KM12 colon

Structure (SMILES)	growth [1]	growth [2]	growth [3]	growth [4]	growth [5]	growth [6]	growth [7]
Oc1ccccc1-c1nc2c3ccccc3c3ccccc3c2o1	103%	99.3%	68.4%	62.4%	80.7%	103%	93.3%
C=C(C)[C@@H]1CC[C@]2(C(=O)O)CC[C@]3(C)[C@H](CC[C@@H]4[C@@]5(C)C[C@@H](CC#Cc6ccccc6C)C(=O)C(C)(C)[C@@H]5CC[C@]43C)[C@@H]12	43.4%	55.5%	25.7%	15.3%	12.5%	31.7%	20.3%
O=[N+]([O-])c1ccc(N=Nc2c(O)c(N=Nc3cc([N+](=O)[O-])cc([N+](=O)[O-])c3O)cc(N=Nc3cc(S(=O)(=O)O)cc4cc(S(=O)(=O)O)cc(O)c34)c2O)cc1	104%	107%	108%	99.6%	80.9%	104%	103%
COc1ccc(Nc2nc(SCC(C)C)nc(-c3ccc(F)cc3)c2C#N)cc1	75.5%	9.54% (active)	47.9%	29.1%	35.7%	92.8%	44.4%
CCC1=C[C@H]2CN(CCc3c([nH]c4ccccc34)[C@@](C(=O)OC)(c3cc4c(cc3OC)N(C)[C@H]3[C@@](O)(C(=O)OC)[C@H](OC(C)=O)[C@]5(CC)[C@@H]6C[C@@H]6CN6CC[C@]43[C@@H]65)C2)C1	16.1%	-32.6% (active)	29.2%	7.76% (active)	4.74% (active)	22.2%	16.2%
CC(C)(C)CC(C)(C)Cc1ccc(OCCOCC[N+](C)(C)Cc2ccccc2)cc1	-16% (active)	-23.9% (active)	30.2%	12.9%	20.8%	-10% (active)	-52.6% (active)
C#C[C@@]1(O)[C@@H](CO)O[C@@H](n2cc(-c3ccco3)c3c(N)ncnc32)[C@@H]1O	58.5%	66.4%	63.5%	13.9%	68%	56.4%	18.2%
NC(=O)CN1C(=O)c2ccccc2C1=O	86.6%	106%	103%	95.3%	102%	103%	103%
Cc1ccc2nc3nc4ccc[nH]c4cc3c2c1	93.2%	106%	108%	2.23% (active)	97.1%	63.7%	47.8%
COC(=O)c1oc2c(C(=O)/C=C/c3ccc(OC)cc3)c(OCCCN3CCCCC3)ccc2c1C	22.9%	6.56% (active)	-17.9% (active)	6.82% (active)	1.36% (active)	-45% (active)	-11.5% (active)
CSc1nc(-c2ccco2)c2c(N)[nH]nc2n1	102%	115%	111%	94.2%	84.1%	111%	44.1%
O=C1Nc2ccc(Cl)cc2/C1=N/c1nc(-c2ccc(F)cc2)cs1	55.4%	9.56% (active)	27.7%	12.5%	28.4%	42.2%	28.2%
O=C(/C(=C/c1ccc([N+](=O)[O-])cc1)SCc1ccccc1)c1ccc(Cl)cc1	89.2%	85.7%	4.23% (active)	7.72% (active)	30.5%	97.3%	65.6%
CNCc1cccc2c1OCCOCCOCCN(CCN1CCOCC1)S(=O)(=O)c1ccc(cc1)-c1cnc(N)c(n1)C(=O)N2	22.3%	47.3%	43.4%	37.8%	35.9%	48.2%	37.5%
C=C1C(=O)O[C@H]2[C@H]1CC/C(COC(=O)NCc1nc3ccccc3[nH]1)=C\CC[C@@]1(C)O[C@@H]21	86.7%	63.1%	25.2%	36.5%	47.5%	104%	99.3%
CC(=O)c1c(OCC#N)ccc2c(C)cc(=O)oc12	118%	107%	96.8%	99.2%	101%	109%	107%
NC(N)=NC(N)=Nc1cc2ccccc2c2ccccc12	36.1%	68.9%	22.9%	2.2% (active)	-44.5% (active)	26.2%	47%

Structure (SMILES)	growth [1]	growth [2]	growth [3]	growth [4]	growth [5]	growth [6]	growth [7]
C(=C\c1cn(-c2ccccc2)nc1-c1ccccc1)/c1nnc(-c2c[nH]c3ccccc23)o1	81%	49%	45.8%	34.3%	24.7%	97.3%	37.9%
COc1cc(/C=C/C(=O)/C=C/c2cc3ccc(Cl)cc3[nH]c2=O)ccc1O	97.5%	36%	29.7%	57.8%	2.1% (active)	86.3%	81.3%
N#CC(C#N)=C1NC(c2ccccc2)=C(c2ccccc2)C(c2ccccc2Cl)=C1C#N	86.2%	114%	110%	97.1%	94.1%	99.5%	113%
CCN1CCC[C@H]1c1cc(O)c2c(c1OC)C[C@H]1C[C@H]3[C@H](N)C(=O)C(C(N)=O)=C(O)[C@@]3(O)C(=O)C1=C2O	-3.73% (active)	-4.48% (active)	1.96% (active)	0.852% (active)	-4.51% (active)	-6.34% (active)	5.97% (active)
CCOC(=O)c1c(C(F)(F)F)n([O-])c2ccc(Cl)cc2[n+]1=O	-59.6% (active)	-70.1% (active)	-64.7% (active)	-57.6% (active)	-62.8% (active)	-90.8% (active)	-78.5% (active)
CCCCc1n(Cc2ccc3ccccc3c2)c2ccccc2[n+]1Cc1ccc2ccccc2c1	-74% (active)	-93.6% (active)	-79.8% (active)	-85.6% (active)	-83.2% (active)	-80.6% (active)	-82.9% (active)
CCOC(=O)c1c(C)nc2c(c1N)/C(=C/c1cccs1)C(=O)N2Cc1ccccc1	73.6%	88.9%	58%	8.22% (active)	34.9%	96%	40.5%
c1ccc2nc(N3CCOCC3)c(N3CCCCC3)nc2c1	109%	106%	104%	93.8%	102%	103%	101%
CC(C)(C)c1ccc(O)c(Cc2cc(C(C)(C)C)ccc2O)c1	113%	107%	105%	72.5%	88.6%	103%	100%
C=C(C)[C@@H]1CC[C@]2(C(=O)OCCOCCOCC[P+](c3ccccc3)(c3ccccc3)c3ccccc3)CC[C@]3(C)[C@H](CC[C@@H]4[C@@]5(C)CC[C@H](OC(=O)C(Cl)Cl)C(C)(C)[C@@H]5CC[C@]43C)[C@@H]12	-89.4% (active)	-62.5% (active)	5.87% (active)	1.7% (active)	-84.1% (active)	12.1%	-55.7% (active)
Clc1ccc2c(NCCCNC3CCCCC3)ccnc2c1	107%	84.6%	111%	90.7%	64.5%	91.3%	101%
Nc1cccc(C(=O)Nc2ccc3c(O)c(N=Nc4ccc(N=Nc5ccc(S(=O)(=O)O)cc5)cc4)c(S(=O)(=O)O)cc3c2)c1	98.6%	105%	107%	97.2%	95%	114%	108%
COc1ccc2nc3c(n2c1)C(=O)C(=O)c1ccccc1-3	-72.3% (active)	-91.8% (active)	-61.8% (active)	-53.1% (active)	-2.17% (active)	-13.5% (active)	23.1%
CCCCCCCc1n(Cc2ccc3ccccc3c2)c2ccccc2[n+]1Cc1ccc2ccccc2c1	-86.6% (active)	-92.3% (active)	-80% (active)	-64.7% (active)	-84.6% (active)	-61.2% (active)	-74.9% (active)
O=C1CCC23OC(C(O)c4ccccc4N12)C1C(Br)=NOC13 (stereo unspecified)	102%	96.2%	107%	96.5%	94.6%	100%	103%
COc1cc(/C=N/Nc2nc(-c3ccc(F)cc3)c(C#N)c(N3CCOCC3)n2)ccc1O	94.3%	97%	95%	93.2%	96.8%	117%	103%
